Gli-Sufu block = Gli-Sufu pathway antagonism. inhibition, % at 5 µM. hit rate 0.74% among 340,000. Sufu-KO-LIGHT fibroblasts, Gli luciferase reporter luminescence;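 active means inhibition above about 55%, limit read from the data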
697 NFkB inh = inhibitors of the PMA/ionomycin-induced NF-kB reporter in 697 B cells. 697 B-cell NF-kB luciferase reporter, 16 h. inhibition, % at 4 µM. hit rate 0.33% among 330,000; in the data active means inhibition above about 35%
Jurkat NFkB inh = lowers PMA/ionomycin-induced NF-kB signal in Jurkat cells | inhibition, % at 4 µM | AID 435003 | PMA/ionomycin-induced NF-kB luciferase reporter, luminescence | hit rate 0.53% among 330,000; in the data active means inhibition above about 50%
Shn3 inh set2 = Schnurri-3 reporter inhibition in Clone20 osteoblasts. Clone20 osteoblast Shn3 3'UTR firefly luciferase, 24 h. inhibition, % at 12.5 µM. hit rate 0.52% among 360,000. AID 588674;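 active means mean inhibition of at least 75% with every replicate also reaching 75%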
Mdm2 MdmX PPI = human Mdm2/MdmX binding inhibition; hit rate 3% among 330,000; inhibition, % at 8 µM; SaOS-2 split-luciferase Mdm2/MdmX complementation, luminescence; O15151+Q00987; AID 485346;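 active means inhibition of at least 50% at 8 µM in the primary screen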
Target sequence (O15151 whole entry, looked up): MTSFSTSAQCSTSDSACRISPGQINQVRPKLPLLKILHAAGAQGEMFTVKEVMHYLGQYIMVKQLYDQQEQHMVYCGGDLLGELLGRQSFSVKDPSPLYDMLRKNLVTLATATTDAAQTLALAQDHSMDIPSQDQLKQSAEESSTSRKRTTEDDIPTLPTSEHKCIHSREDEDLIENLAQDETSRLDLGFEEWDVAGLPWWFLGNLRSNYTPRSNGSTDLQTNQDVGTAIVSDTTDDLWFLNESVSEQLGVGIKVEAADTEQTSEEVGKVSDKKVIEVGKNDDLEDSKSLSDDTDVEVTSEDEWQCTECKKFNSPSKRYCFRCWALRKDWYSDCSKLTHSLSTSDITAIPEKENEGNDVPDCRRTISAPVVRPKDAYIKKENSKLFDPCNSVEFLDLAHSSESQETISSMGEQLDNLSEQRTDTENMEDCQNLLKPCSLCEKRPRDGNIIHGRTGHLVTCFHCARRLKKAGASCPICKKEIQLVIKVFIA
Target sequence (Q00987 whole entry, looked up): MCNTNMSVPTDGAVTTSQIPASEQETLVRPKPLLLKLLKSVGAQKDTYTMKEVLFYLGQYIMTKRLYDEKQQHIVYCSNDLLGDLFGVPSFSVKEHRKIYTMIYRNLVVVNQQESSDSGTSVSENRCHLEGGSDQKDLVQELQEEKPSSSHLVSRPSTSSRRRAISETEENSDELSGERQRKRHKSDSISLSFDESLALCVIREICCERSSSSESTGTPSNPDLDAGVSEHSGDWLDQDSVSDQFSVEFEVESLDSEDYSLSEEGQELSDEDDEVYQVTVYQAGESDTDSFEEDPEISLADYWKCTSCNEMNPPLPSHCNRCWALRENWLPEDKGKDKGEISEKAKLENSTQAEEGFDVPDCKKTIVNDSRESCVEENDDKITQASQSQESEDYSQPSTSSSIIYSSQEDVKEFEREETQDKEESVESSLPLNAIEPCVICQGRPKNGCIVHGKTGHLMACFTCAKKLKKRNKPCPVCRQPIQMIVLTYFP
Mdm2 MdmX conf = human Mdm2/MdmX binding inhibition, confirmed; hit rate 55% among 10,000; inhibition, % at 8 µM; AID 489028; luminescent assay; shares compounds with Mdm2 MdmX PPI; in the data active means inhibition above about 40%
FLuc counter = full-length luciferase inhibition in Mdm2/MdmX counter-screen. shares compounds with Mdm2 MdmX PPI. SaOS-2 full-length luciferase counterscreen, luminescence. inhibition, % at 8 µM. hit rate 77% among 6,200. AID 504607;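 active means mean inhibition at 8 µM reaching about 37%, which flags the compound as non-specific, limit read from the data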;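 further: p53-null SaOS-2 cells with luciferase driven by a doxycycline-inducible promoter; compound on cells about two nights before reading with doxycycline added after day one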
Large screens that a line does not name were inactive (follow-up assays come after a bar, where shown). Sampled rows, rich in hits. Any-hit rate of the full collection: about 3.8%.

COc1ccccc1N1CCN(CCS(=O)(=O)c2cc(Cl)ccc2Cl)CC1	none (no result: Gli-Sufu block, 697 NFkB inh, Jurkat NFkB inh, Mdm2 MdmX PPI)
COc1ccc(-c2n[nH]c(C(F)(F)F)c2-c2cc3ccccc3o2)c(O)c1	Mdm2 MdmX PPI 81 | Mdm2 MdmX conf 43 | FLuc counter 47
COc1cccc2[nH]c3c(N4CCN(Cc5ccc6c(c5)OCO6)CC4)ncnc3c12	none (no result: Gli-Sufu block, Shn3 inh set2)
COCC(=O)N(c1ccccc1)C(C)C(=O)OC (stereo not given)	none
CCOC(=O)c1c(C)oc2c(F)c(F)c(F)c(F)c2c1=O	Mdm2 MdmX PPI 101 | Mdm2 MdmX conf inactive
O=c1/c(=C/c2ccccn2)sc2n1CN(c1ccccc1)CN=2	none
O=S(=O)(c1cccc(NC(=S)N2CCN(c3cccc(Cl)c3)CC2)c1)C(F)F	Mdm2 MdmX PPI 52 | Mdm2 MdmX conf inactive
NC(=O)c1ccc(NC(=O)COC(=O)c2c3c(nc4ccccc24)/C(=C\c2cccs2)CCC3)cc1	Mdm2 MdmX PPI 85 | Mdm2 MdmX conf 75 | FLuc counter 77
CC1CCN(C(=O)CCC(=O)Nc2nnc(C3CCCCC3)s2)CC1	none
OC(c1cccc(Cl)c1)c1nc(-c2cnc3ccccc3c2)cs1 (stereo not given)	none (no result: Gli-Sufu block, 697 NFkB inh, Jurkat NFkB inh, Mdm2 MdmX PPI)
Cc1cccc(Cn2c(O)c(N=NC(=S)Nc3ccccc3F)c3ccccc32)c1	Mdm2 MdmX PPI 63 | Mdm2 MdmX conf 42 | FLuc counter 54
Cc1c(Cl)ccc2c(C(=O)NCCN3CCCCC3)cc(-c3ccccn3)nc12	none | Mdm2 MdmX conf inactive | FLuc counter 60.6
O=S(=O)(c1ccc(-c2cnc(C3CC3)o2)cc1)N1CCN(c2ccccc2)CC1	Mdm2 MdmX PPI 59 | Mdm2 MdmX conf inactive
Cc1ccc(C(=O)O/N=C(\N)c2ccccn2)cc1C	Mdm2 MdmX PPI 82 | Mdm2 MdmX conf 70 | FLuc counter 64
CCCc1ccc2oc(C(=O)N3CCN(C4CCS(=O)(=O)C4)CC3)c(C)c2c1 (stereo not given)	none
Clc1nc(-c2ccccn2)nc2scc(-c3ccccc3)c12	Mdm2 MdmX PPI 57 | Mdm2 MdmX conf inactive
CCn1c(=O)c(C(=O)CN2CCN(S(=O)(=O)c3ccc(C)cc3C)CC2)c(N)n(Cc2ccccc2)c1=O	Mdm2 MdmX PPI 52.7 | Mdm2 MdmX conf 42.6 | FLuc counter 75.1
CC1(C)Cc2c(sc(NC(=O)c3ccc(S(=O)(=O)N4CCCCCC4)cc3)c2C(N)=O)C(C)(C)N1	Mdm2 MdmX PPI 84.7 | Mdm2 MdmX conf inactive
O=C(Oc1c(Cl)cc(Cl)c2cccnc12)c1ccco1	Mdm2 MdmX PPI 71.3 | Mdm2 MdmX conf 59.8 | FLuc counter 36.3
Cc1ccc(/C(N)=N/OC(=O)c2cccc(F)c2)cc1	none
COC/C=C/C1=CC2=CC(=O)C(C)(OC(=O)c3cnc4ccccc4n3)C(=O)C2=CO1 (stereo not given)	none (no result: Gli-Sufu block, Shn3 inh set2)
CC(C)c1nnc(NC(=O)C2CCN(C(=O)Nc3ccccc3)CC2)s1	none
NC(=S)c1cc2ccc(O)cc2oc1=O	none (no result: 697 NFkB inh, Jurkat NFkB inh, Mdm2 MdmX PPI)
CC/C(=N/N=C(/CC)c1ccc(O)cc1)c1ccc(O)cc1	none
Cc1oc(-c2ccccc2)nc1C(=O)O	Mdm2 MdmX PPI 77 | Mdm2 MdmX conf inactive
O=S(=O)(c1ccc(Cl)c(NC(=S)N/N=C/c2ccc(O)cc2)c1)N1CCOCC1	none
Cc1cc(OCC(O)CNC(C)c2ccccc2)ccc1C(C)C (stereo not given)	Mdm2 MdmX PPI 58.8 | Mdm2 MdmX conf inactive
Cc1ccc(C(=O)COC(=O)c2cc(Cl)nc3ccccc23)cc1	none
COc1ccc(CCNC(=O)Cn2c(=O)n(-c3ccc(F)cc3F)c(=O)c3sccc32)cc1OC	none
Cc1c(CCOC(=O)CC23CC4CC(CC(C4)C2)C3)sc[n+]1CC(=O)c1ccccc1	Mdm2 MdmX PPI 54 | Mdm2 MdmX conf inactive
Cc1cccc2sc(N(CCCN(C)C)C(=O)CCc3ccccc3)nc12	Mdm2 MdmX PPI 60 | Mdm2 MdmX conf inactive
Cc1ccc(-n2c(O)c(C=Nc3ccccc3-c3n[nH]c(=S)[nH]c3=O)c3ccccc3c2=O)cc1C	none
CCCc1nc2ccccc2c(=O)n1-c1ccc(C(=O)OCC)cc1	none
CCN1C(=O)[C@H]2[C@H]3CN=C(SC)N3[C@@](Cc3ccccc3)(C(=O)OC)[C@H]2C1=O	none (no result: Jurkat NFkB inh)
O=C(CCl)Nc1cn(-c2ccccc2)nc1-c1ccc(F)cc1	Shn3 inh set2 96, Mdm2 MdmX PPI 86 | Mdm2 MdmX conf 44 | FLuc counter inactive
COc1cc2oc(=O)cc(-c3ccc(-c4ccc(CO)cc4)cc3)c2c(OC)c1OC	Mdm2 MdmX PPI 68 (no result: Jurkat NFkB inh) | Mdm2 MdmX conf 64 | FLuc counter 48
COc1ccc(-c2noc(N3CCC(C(=O)Nc4ccc(OC)cc4OC)CC3)n2)cc1	none
N#CC(C(=O)Nc1ccc(Cl)c(Cl)c1)=C1Nc2ccccc2N1	Mdm2 MdmX PPI 59 | Mdm2 MdmX conf inactive | FLuc counter 37
COc1ccc(S(=O)(=O)Nc2ccc3c(c2)C(=O)N([C@H](C)CO)C[C@H](C)[C@@H](CN(C)S(=O)(=O)c2cn(C)cn2)OCCCC[C@H](C)O3)cc1	none (no result: Gli-Sufu block, 697 NFkB inh, Jurkat NFkB inh, Mdm2 MdmX PPI)
O=C(Cn1cncn1)NCc1cc(F)ccc1F	none
Cc1nc2cc(N3CCCCC3)c(NC(=O)c3ccncc3)cc2c(=O)n1Cc1ccc(Cl)cc1	Mdm2 MdmX PPI 89 (no result: Gli-Sufu block, Shn3 inh set2) | Mdm2 MdmX conf inactive
O=C(c1cn(-c2ccccc2)nc1-c1cccs1)N1CCOCC1	none
CC(C)C[C@H](NC(=O)c1nc[nH]c1C(=O)N[C@@H](CC(C)C)C(=O)OC(C)(C)C)C(=O)OC(C)(C)C	Mdm2 MdmX PPI 80 | Mdm2 MdmX conf inactive
O=c1[nH]c2ccccc2c2oc(CCl)nc12	Mdm2 MdmX PPI 78 | Mdm2 MdmX conf 52 | FLuc counter 54
O=C(Nc1ccc(N2CCOCC2)c(S(=O)(=O)Nc2ccccc2Cl)c1)c1ccc(=O)[nH]n1	none (no result: 697 NFkB inh, Jurkat NFkB inh, Mdm2 MdmX PPI)
Cc1cc(Cl)cc2sc(=S)[nH]c12	none (no result: 697 NFkB inh, Jurkat NFkB inh, Mdm2 MdmX PPI)
Cc1cccc(OCCCC(=O)Nc2nc3ccccc3[nH]2)c1	Mdm2 MdmX PPI 76 | Mdm2 MdmX conf 74 | FLuc counter 65
C(=C\c1ccccc1)/C=N/Nc1nc(N2CCCCC2)nc(N2CCCCC2)n1	Mdm2 MdmX PPI 56.9 | Mdm2 MdmX conf inactive
O=C(Cc1ccc([N+](=O)[O-])cc1)OCc1c(F)cccc1Cl	none
